Results reported in the supplement of paper PMC11732987, “Enantioselective OTUD7B fragment discovery through chemoproteomics screening and high-throughput optimisation” (Communications Chemistry, 2025).
Unmarked numbers belong to inactive results.

Each target was assayed with ClCC(=O)N1CCC(CC#N)C1 (assay: log2 ratio of Biotin-Ahx-Ub-VS probe labelling (compound/DMSO); higher = less target engagement, active = hit call of the paper (q ≤ 0.05, log2 ratio ≤ -1)). Conditions: compound concentration: 50uM; treatment time: 3 h.
Procedure: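 Round 2 competitive ABPP in HEK293T lysate. Purified HTC-D2B compounds were tested at 50 and 200 µM for 3 h, followed by Biotin-Ahx-Ub-VS enrichment and diaPASEF LC-MS/MS. Values are the average log2 ratio (compound/DMSO) from an unpaired t-test (n=3 treated, n=26 DMSO).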

UniProt Q70EL2, sequence (Q70EL2 whole entry): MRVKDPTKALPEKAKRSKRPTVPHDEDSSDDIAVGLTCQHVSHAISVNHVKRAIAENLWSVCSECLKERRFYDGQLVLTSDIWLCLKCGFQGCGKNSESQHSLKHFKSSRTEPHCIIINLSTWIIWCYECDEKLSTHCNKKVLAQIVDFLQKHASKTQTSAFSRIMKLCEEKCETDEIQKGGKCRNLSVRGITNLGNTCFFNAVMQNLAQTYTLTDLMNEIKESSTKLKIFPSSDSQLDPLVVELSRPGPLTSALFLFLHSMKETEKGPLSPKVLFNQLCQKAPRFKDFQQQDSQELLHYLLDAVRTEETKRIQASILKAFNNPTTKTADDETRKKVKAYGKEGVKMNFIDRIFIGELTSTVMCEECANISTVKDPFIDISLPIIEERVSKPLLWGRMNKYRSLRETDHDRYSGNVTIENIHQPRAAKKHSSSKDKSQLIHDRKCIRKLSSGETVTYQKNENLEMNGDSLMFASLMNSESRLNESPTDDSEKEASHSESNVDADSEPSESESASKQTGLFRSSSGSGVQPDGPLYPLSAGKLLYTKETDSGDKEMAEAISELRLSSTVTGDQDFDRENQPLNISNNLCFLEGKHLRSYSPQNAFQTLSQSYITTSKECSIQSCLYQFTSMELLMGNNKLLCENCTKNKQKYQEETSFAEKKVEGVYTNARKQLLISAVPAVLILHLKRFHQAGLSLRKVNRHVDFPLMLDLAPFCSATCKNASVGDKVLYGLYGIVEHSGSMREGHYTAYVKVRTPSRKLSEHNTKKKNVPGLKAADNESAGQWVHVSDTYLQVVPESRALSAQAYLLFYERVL
UniProt Q93008, sequence (Q93008 whole entry): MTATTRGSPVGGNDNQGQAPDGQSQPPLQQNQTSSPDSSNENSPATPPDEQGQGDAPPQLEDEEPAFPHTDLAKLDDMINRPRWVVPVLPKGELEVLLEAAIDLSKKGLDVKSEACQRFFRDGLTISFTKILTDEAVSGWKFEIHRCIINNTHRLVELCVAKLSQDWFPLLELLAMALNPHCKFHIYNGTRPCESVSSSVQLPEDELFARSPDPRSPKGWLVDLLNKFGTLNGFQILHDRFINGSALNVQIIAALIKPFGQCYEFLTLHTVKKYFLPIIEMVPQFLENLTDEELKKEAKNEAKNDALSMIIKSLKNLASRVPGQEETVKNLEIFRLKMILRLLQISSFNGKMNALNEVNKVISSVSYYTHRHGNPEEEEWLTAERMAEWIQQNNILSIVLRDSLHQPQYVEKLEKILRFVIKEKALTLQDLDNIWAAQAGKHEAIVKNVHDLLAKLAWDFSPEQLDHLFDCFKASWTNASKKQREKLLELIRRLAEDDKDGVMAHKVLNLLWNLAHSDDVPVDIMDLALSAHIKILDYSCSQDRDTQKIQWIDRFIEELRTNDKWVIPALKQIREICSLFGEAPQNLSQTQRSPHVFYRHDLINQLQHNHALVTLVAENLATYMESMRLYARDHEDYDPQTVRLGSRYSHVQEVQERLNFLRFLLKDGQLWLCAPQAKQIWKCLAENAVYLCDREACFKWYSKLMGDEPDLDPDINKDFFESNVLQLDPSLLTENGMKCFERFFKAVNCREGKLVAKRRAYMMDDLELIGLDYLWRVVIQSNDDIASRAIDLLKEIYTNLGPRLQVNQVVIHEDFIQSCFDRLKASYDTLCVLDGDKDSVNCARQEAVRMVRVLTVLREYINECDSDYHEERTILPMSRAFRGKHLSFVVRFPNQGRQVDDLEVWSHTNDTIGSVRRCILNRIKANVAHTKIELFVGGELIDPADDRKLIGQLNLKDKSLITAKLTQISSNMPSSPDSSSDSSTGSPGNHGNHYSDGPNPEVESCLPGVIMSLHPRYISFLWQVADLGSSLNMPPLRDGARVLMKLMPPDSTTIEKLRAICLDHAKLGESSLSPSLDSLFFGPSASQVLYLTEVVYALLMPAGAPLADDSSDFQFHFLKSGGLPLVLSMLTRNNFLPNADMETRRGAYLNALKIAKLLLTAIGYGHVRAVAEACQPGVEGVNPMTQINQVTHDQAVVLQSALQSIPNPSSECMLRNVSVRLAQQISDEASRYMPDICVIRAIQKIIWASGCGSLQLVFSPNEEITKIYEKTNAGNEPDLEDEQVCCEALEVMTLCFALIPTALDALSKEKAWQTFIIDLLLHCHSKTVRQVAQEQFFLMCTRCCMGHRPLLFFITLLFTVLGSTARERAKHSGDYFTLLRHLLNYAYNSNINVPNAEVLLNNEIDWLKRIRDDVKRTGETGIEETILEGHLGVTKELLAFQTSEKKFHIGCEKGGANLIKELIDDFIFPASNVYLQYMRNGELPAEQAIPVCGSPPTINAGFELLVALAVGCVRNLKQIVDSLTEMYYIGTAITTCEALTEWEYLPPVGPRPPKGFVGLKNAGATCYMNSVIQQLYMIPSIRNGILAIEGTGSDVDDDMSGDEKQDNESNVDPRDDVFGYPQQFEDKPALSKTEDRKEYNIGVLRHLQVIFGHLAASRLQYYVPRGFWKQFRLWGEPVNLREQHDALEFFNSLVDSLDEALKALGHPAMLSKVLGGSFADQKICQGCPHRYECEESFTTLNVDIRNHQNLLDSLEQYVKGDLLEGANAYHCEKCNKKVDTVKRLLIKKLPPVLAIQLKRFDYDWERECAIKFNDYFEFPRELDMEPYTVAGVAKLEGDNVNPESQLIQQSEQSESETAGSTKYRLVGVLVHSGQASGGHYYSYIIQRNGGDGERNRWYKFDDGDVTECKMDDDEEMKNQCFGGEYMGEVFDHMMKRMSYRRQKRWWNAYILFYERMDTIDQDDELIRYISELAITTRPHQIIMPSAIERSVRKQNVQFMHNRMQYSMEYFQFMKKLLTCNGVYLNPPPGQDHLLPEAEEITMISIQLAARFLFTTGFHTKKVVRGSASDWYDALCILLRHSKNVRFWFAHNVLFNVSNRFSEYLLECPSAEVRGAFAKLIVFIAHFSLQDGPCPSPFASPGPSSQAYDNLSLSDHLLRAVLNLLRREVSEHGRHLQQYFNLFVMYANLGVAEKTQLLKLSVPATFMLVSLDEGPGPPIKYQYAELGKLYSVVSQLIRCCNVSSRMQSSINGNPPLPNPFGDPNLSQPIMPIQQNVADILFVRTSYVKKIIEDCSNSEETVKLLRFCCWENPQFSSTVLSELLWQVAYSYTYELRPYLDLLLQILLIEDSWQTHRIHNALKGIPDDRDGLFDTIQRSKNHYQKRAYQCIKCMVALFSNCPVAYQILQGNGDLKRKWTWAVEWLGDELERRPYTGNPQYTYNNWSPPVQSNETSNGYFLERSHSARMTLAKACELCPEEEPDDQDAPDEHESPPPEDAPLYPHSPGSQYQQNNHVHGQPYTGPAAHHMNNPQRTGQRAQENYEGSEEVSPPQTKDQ
UniProt Q8TE49, sequence (Q8TE49 whole entry): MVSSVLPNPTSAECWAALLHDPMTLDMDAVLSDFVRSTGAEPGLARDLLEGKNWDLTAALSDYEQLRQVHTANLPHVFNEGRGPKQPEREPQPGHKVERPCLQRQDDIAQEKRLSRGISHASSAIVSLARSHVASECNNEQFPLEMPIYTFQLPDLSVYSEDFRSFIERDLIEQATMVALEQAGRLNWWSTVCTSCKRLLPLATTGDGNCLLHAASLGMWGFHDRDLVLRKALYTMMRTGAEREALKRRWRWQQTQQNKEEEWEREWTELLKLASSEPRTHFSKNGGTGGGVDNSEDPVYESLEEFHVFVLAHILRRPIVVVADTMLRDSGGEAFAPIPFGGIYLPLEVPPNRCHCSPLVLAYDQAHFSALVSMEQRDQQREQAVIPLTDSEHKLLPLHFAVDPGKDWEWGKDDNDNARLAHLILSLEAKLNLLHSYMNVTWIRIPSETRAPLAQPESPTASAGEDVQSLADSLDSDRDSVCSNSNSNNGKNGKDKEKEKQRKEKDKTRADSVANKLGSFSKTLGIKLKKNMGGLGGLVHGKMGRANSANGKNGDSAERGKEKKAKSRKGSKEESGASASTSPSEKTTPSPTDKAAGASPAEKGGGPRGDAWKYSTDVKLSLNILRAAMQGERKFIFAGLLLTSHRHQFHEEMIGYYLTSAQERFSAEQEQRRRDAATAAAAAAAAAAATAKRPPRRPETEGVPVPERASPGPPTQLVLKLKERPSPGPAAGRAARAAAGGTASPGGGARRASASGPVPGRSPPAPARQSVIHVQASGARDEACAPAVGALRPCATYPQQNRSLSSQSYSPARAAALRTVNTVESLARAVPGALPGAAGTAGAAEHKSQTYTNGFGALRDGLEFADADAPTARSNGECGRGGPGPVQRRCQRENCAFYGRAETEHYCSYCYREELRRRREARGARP
UniProt Q6GQQ9, sequence (Q6GQQ9 whole entry): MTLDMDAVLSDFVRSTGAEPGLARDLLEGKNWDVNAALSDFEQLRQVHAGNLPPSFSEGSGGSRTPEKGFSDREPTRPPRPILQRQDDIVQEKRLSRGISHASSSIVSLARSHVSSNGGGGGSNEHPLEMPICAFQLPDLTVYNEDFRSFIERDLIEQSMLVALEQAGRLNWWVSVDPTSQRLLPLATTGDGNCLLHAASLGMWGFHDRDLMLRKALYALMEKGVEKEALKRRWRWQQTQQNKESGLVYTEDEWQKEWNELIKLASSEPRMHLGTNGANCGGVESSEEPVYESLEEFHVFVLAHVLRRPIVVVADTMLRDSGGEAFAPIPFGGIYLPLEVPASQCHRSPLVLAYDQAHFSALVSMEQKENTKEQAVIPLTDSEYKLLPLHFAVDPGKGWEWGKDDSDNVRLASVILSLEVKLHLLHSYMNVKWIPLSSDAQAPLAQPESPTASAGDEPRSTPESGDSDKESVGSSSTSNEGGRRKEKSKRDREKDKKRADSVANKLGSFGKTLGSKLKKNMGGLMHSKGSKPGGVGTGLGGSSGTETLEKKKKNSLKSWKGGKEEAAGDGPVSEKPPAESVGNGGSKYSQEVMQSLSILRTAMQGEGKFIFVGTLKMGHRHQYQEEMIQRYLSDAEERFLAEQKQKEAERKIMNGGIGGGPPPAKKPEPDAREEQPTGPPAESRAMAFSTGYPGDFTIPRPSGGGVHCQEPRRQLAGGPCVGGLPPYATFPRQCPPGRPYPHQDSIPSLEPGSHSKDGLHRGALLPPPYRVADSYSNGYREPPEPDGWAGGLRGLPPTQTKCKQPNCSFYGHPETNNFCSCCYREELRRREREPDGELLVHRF

Row | Target | log2 ratio of Biotin-Ahx-Ub-VS probe labelling
1 | MINDY4 (UniProt Q4G0A6) | 0.173
2 | PSMD7 (UniProt P51665) | 0.408
3 | USP38 (UniProt Q8NB14) | 0.00826
4 | USP9X (UniProt Q93008) | 0.0276
5 | UniProt Q70EL2 | -0.0717
6 | COPS5 (UniProt Q92905) | -0.111
7 | UCHL5 (UniProt Q9Y5K5) | -0.227
8 | USP34 (UniProt Q70CQ2) | 0.721
9 | OTUD7B (UniProt Q6GQQ9) | -0.339
10 | UniProt Q8TE49 | -0.317
11 | OTUD6B (UniProt Q8N6M0) | -0.197
12 | USP42 (UniProt Q9H9J4) | -0.0062
13 | USP48 (UniProt Q86UV5) | -0.0601
14 | UniProt O00487 | -0.033
15 | VCPIP1 (UniProt Q96JH7) | -0.405
16 | UniProt Q5T2D3 | -0.206
17 | USP10 (UniProt Q14694) | -0.155
18 | PRPF8 (UniProt Q6P2Q9) | 0.045
19 | USP8 (UniProt P40818) | -0.261
20 | ATXN3 (UniProt P54252) | -0.387

Same assay, conditions: compound concentration: 200uM; treatment time: 3 h

Row | Target | log2 ratio of Biotin-Ahx-Ub-VS probe labelling
21 | MINDY4 (UniProt Q4G0A6) | -0.0819
22 | PSMD7 (UniProt P51665) | 0.631
23 | USP38 (UniProt Q8NB14) | -0.302
24 | USP9X (UniProt Q93008) | -0.109
25 | UniProt Q70EL2 | -0.437
26 | COPS5 (UniProt Q92905) | -0.11
27 | UCHL5 (UniProt Q9Y5K5) | -0.17
28 | USP34 (UniProt Q70CQ2) | -0.382
29 | OTUD7B (UniProt Q6GQQ9) | -0.552
30 | UniProt Q8TE49 | -0.54
31 | OTUD6B (UniProt Q8N6M0) | -0.265
32 | USP42 (UniProt Q9H9J4) | 0.221
33 | USP48 (UniProt Q86UV5) | -0.185
34 | UniProt O00487 | -0.198
35 | VCPIP1 (UniProt Q96JH7) | -0.311
36 | UniProt Q5T2D3 | -0.203
37 | USP10 (UniProt Q14694) | -0.0316
38 | PRPF8 (UniProt Q6P2Q9) | -0.00376
39 | USP8 (UniProt P40818) | -0.168
40 | ATXN3 (UniProt P54252) | -0.524
